From PubChem BioAssay AID1159580 (chemical genetic matrix, 2015)
“And” between values parts separate entries of the source, which are not always exact repeats. Equal entries are not always repeated. Out of some 5,500 compounds screened, about 2,000 (36%) were called active. Inconclusive results (about 18%) are left out. Cut-off read from the data, not from the text of the source: active = normalized growth mostly below about 0.91 (no sharp cut-off); inconclusive = no clear call, values can overlap the other calls; inactive = mostly above about 0.92. The list shows a part of the results.

Assay: chemical genetic growth profiling, strain panel (AID 1159580);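 note: tested at 20 µM; growth read once vehicle control cultures reached saturation at 30 °C; 1 = growth at the plate median or of vehicle wells; lower values mean less growth of the strain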
Details: S. cerevisiae deletion strains, growth OD

Measured: normalized growth

C[n+]1cc2c3c(ccc2c2ccc4cc5c(cc4c21)OCO5)OCO3
0.073 (active) and 0.976 (inactive): locus YJL095W, strain BCK1, stronger effect = lower value
0.0584 (active) and 0.981 (inactive): locus YHR030C, strain SLT2, stronger effect = lower value
active: locus YAL013W, strain DEP1, stronger effect = lower value 0.06 and 0.0669 | locus YAL021C, strain ccr4, stronger effect = lower value 0.823 | locus YAL026C, strain drs2, stronger effect = lower value 0.657 | locus YAL030W, strain snc1, stronger effect = lower value 0.676 | locus YBL061C, strain skt5, stronger effect = lower value 0.627 | locus YBR009C, strain hhf1, stronger effect = lower value 0.268 | locus YBR021W, strain FUR4, stronger effect = lower value 0.146 | locus YBR023C, strain chs3, stronger effect = lower value 0.592 | locus YBR229C, strain ROT2, stronger effect = lower value 0.0617 | locus YBR231C, strain swc5, stronger effect = lower value 0.326 | locus YBR279W, strain paf1, stronger effect = lower value 0.674 | locus YCL011C, strain gbp2, stronger effect = lower value 0.34 | locus YCL016C, strain dcc1, stronger effect = lower value 0.535 | locus YCL029C, strain bik1, stronger effect = lower value 0.0684 | locus YCL061C, strain MRC1, stronger effect = lower value 0.672 | locus YCL069W, strain vba3, stronger effect = lower value 0.596 | locus YCR088W, strain abp1, stronger effect = lower value 0.802 | locus YDL005C, strain med2, stronger effect = lower value 0.711 | locus YDL035C, strain GPR1, stronger effect = lower value 0.057 | locus YDL040C, strain nat1, stronger effect = lower value 0.858 | locus YDL074C, strain BRE1, stronger effect = lower value 0.0875 | locus YDL101C, strain DUN1, stronger effect = lower value 0.0699 | locus YDL134C, strain PPH21, stronger effect = lower value 0.0603 | locus YDL192W, strain arf1, stronger effect = lower value 0.0735 | locus YDR101C, strain arx1, stronger effect = lower value 0.0711 | locus YDR137W, strain rgp1, stronger effect = lower value 0.692 | locus YDR150W, strain NUM1, stronger effect = lower value 0.0564 | locus YDR159W, strain sac3, stronger effect = lower value 0.62 | locus YDR162C, strain NBP2, stronger effect = lower value 0.0557 | locus YDR297W, strain sur2, stronger effect = lower value 0.609 | locus YDR318W, strain mcm21, stronger effect = lower value 0.0705 | locus YDR334W, strain swr1, stronger effect = lower value 0.46 | locus YDR335W, strain msn5, stronger effect = lower value 0.714 | locus YDR363W, strain ESC2, stronger effect = lower value 0.0888 | locus YDR388W, stronger effect = lower value 0.0658 | locus YDR392W, strain spt3, stronger effect = lower value 0.11 | locus YDR502C, strain sam2, stronger effect = lower value 0.0731 | locus YEL003W, strain gim4, stronger effect = lower value 0.668 | locus YEL037C, strain rad23, stronger effect = lower value 0.797 | locus YEL061C, strain CIN8 (second series), stronger effect = lower value 0.7 | locus YEL061C, strain CIN8, stronger effect = lower value 0.0546 | locus YER015W, strain faa2, stronger effect = lower value 0.516 | locus YER016W, strain bim1, stronger effect = lower value 0.788 | locus YER110C, stronger effect = lower value 0.0876 | locus YER111C, strain swi4, stronger effect = lower value 0.847 | locus YER155C, strain BEM2 (second series), stronger effect = lower value 0.442 | locus YER155C, strain BEM2, stronger effect = lower value 0.0755 | locus YER167W, strain BCK2, stronger effect = lower value 0.0605 | locus YFR010W, strain ubp6, stronger effect = lower value 0.898 | locus YGL078C, strain dbp3, stronger effect = lower value 0.907 | locus YGL086W, strain mad1, stronger effect = lower value 0.0683 | locus YGL173C, strain kem1, stronger effect = lower value 0.772 | locus YGL227W, strain vid30, stronger effect = lower value 0.519 | locus YGL240W, strain doc1, stronger effect = lower value 0.396 | locus YGL248W, strain PDE1, stronger effect = lower value 0.0602 | locus YGL253W, strain hxk2, stronger effect = lower value 0.501 | locus YGR078C, strain PAC10, stronger effect = lower value 0.0588 | locus YGR135W, strain pre9, stronger effect = lower value 0.0753 | locus YGR229C, strain SMI1, stronger effect = lower value 0.0651 | locus YGR252W, strain gcn5, stronger effect = lower value 0.18 | locus YHR013C, strain ard1, stronger effect = lower value 0.319 | locus YHR027C, strain rpn1, stronger effect = lower value 0.73 | locus YHR079C, strain IRE1 (second series), stronger effect = lower value 0.0663 | locus YHR094C, strain hxt1, stronger effect = lower value 0.0664 | locus YHR129C, strain ARP1, stronger effect = lower value 0.0634 | locus YHR142W, strain chs7, stronger effect = lower value 0.348 | locus YHR200W, strain rpn10, stronger effect = lower value 0.0675 | locus YIL066C, strain RNR3, stronger effect = lower value 0.0586 | locus YIL073C, strain SPO22, stronger effect = lower value 0.133 | locus YIL125W, strain kgd1, stronger effect = lower value 0.915 | locus YIR030C, strain dcg1, stronger effect = lower value 0.0697 | locus YJL092W, strain hpr5, stronger effect = lower value 0.793 | locus YJL095W, strain BCK1 (second series), stronger effect = lower value 0.467 | locus YJL115W, strain asf1, stronger effect = lower value 0.881 | locus YJL129C, strain trk1, stronger effect = lower value 0.309 | locus YJL134W, strain LCB3, stronger effect = lower value 0.0573 | locus YJL164C, strain tpk1, stronger effect = lower value 0.363 | locus YJL166W, strain qcr8, stronger effect = lower value 0.242 | locus YJL168C, strain set2, stronger effect = lower value 0.0819 | locus YJL187C, strain SWE1 (second series), stronger effect = lower value 0.0606 | locus YJL187C, strain SWE1, stronger effect = lower value 0.618
inactive: locus YBR171W, strain sec66, stronger effect = lower value 0.983 | locus YDL185W, strain tfp1, stronger effect = lower value 0.914 | locus YDR001C, strain nth1, stronger effect = lower value 0.928 | locus YDR069C, strain doa4, stronger effect = lower value 0.902 | locus YDR195W, strain ref2 1.09 | locus YER002W, strain NOP16, stronger effect = lower value 1.01 | locus YGL167C, strain pmr1, stronger effect = lower value 0.974 | locus YHR079C, strain IRE1, stronger effect = lower value 0.985 | locus YJL154C, strain vps35, stronger effect = lower value 0.962
